Bioassay records from PubChem.
A selection: hits, their analogues and other compounds. The true share with any hit is near 1.6%.
KCNQ2 inh: blocks the rat KCNQ2 potassium channel; O88943; CHO-K1 KCNQ2, FluxOR thallium flux, 20 min; stronger effect = lower value; B-score at 10 µM; 310,000 compounds, 1.1% hits; AID 2156;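 active = fluorescence ratio B-score at most minus 3 library SDs, with starting brightness B-score within 2 library SDs, cut at about -5.5 in these data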
KCNQ2 enhance: enhances the rat KCNQ2 potassium channel; 310,000 compounds, 0.54% hits; CHO-K1 KCNQ2, FluxOR thallium flux fluorescence; stronger effect = higher value; O88943; B-score at 10 µM;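 active = fluorescence ratio B-score at least 3 SD of library B-scores, with initial fluorescence B-score within 3 of them, cut at about 5.3 in these data; same plate scores as AID 2156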;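 also: B-score of peak minus minimum over baseline fluorescence ratio after K+ and Tl+ stimulus; positive B-score means potentiation of KCNQ2 with more thallium influx and brighter signal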
Kir21 confirm: confirmation of mouse Kir2.1 potassium channel inhibitors; shares compounds with KCNQ2 enhance; Kir2.1-expressing cells, FluxOR thallium flux fluorescence; stronger effect = lower value; Tl flux remaining, % of negative control (stronger effect = lower value), % at 10 µM; 2,300 compounds, 41% hits;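 active = Primary-screen hit whose thallium flux fell at least 3 control SD below untreated wells in both duplicates, with normal baseline fluorescence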;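 also: 0% = blank wells without stimulus and 100% = stimulated no-compound controls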
Target sequence (P35561 whole entry, looked up): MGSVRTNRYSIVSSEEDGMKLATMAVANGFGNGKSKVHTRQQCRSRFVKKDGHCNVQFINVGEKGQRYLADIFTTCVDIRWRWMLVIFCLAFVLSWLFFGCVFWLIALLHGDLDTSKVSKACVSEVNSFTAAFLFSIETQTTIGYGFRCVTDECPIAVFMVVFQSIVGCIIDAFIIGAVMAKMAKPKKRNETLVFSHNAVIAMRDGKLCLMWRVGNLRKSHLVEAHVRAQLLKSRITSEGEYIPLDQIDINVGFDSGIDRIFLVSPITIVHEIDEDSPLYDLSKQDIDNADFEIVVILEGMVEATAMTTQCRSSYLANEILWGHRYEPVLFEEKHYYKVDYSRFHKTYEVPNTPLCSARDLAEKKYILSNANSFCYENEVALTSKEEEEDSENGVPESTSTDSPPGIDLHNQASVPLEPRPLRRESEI
HEK293 Tl flux: alters thallium flux in parental HEK293 cells, Kir2.1 counter-screen. FluxOR thallium flux fluorescence; 0% = unstimulated blank wells. FluxOR signal as % of negative control (100 = no effect), % at 10 µM. shares compounds with KCNQ2 enhance. 2,300 compounds, 19% hits;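 active = dye signal at least 3 control SD above or below untreated wells in both duplicates, raw fluorescence within 3, either direction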;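 also: percent is based on the flux ratio of peak minus minimum fluorescence over baseline F0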
CHO-K1 ctr: alters thallium flux in parental CHO-K1 cells, KCNQ2 counter-screen | shares compounds with KCNQ2 enhance | FluxOR thallium flux fluorescence; zero = vehicle mean+3SD, 100% = vehicle-minus-blank window | activity increase over 3SD of controls, % at 10 µM | 1,200 compounds, 43% hits | AID 2282;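 active = signal rise of at least 3 SD above the untreated control mean, in both duplicate wells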;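 also: counter screen of KCNQ2 potentiator hits so any rise reflects channel-independent effects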
KCNQ1 sel pot: selectivity of KCNQ2 potentiators: effect on human KCNQ1. shares compounds with KCNQ2 enhance. 1,200 compounds, 28% hits. CHO KCNQ1 stable, FluxOR thallium flux fluorescence; beyond 3SD, as % of vehicle-control signal. activation over 3SD threshold, % at 10 µM;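 active = fluorescence ratio rise of at least 3 SD of vehicle wells above their mean, in both replicate wells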;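 also: 0% = vehicle mean plus 3 SD and 100% = vehicle minus unstimulated blank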
KCNQ2 pot confirm: rat KCNQ2 channel potentiator confirmation. shares compounds with KCNQ2 enhance. CHO-KCNQ2 cells, FluxOR thallium flux fluorescence. potentiation, less the hit threshold, % at 10 µM. 1,200 compounds, 68% hits;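 active = fluorescence ratio rising 3 SD or more over the vehicle control mean in both replicates, plus primary screen hit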;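 also: peak minus minimum thallium fluorescence divided by baseline after K/Tl stimulus; 0% = vehicle mean plus 3 SD and 100% = vehicle minus unstimulated blank difference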
Kir2-1 sel: tests whether KCNQ2 potentiators also affect mouse Kir2.1; 1,200 compounds, 2% hits; shares compounds with KCNQ2 enhance; activity over 3SD threshold, % at 10 µM; HEK293 Kir2.1, FluxOR thallium flux fluorescence; AID 2345;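 active = fluorescence ratio rise of at least 3 SD above the vehicle-control mean, seen in both replicates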;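 also: 0% = vehicle mean plus 3 SD and 100% = vehicle minus no-stimulus blank window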
KCNQ2 W236L MoA: potentiates the retigabine-insensitive rat KCNQ2 W236L mutant channel; 940 compounds, 10% hits; shares compounds with KCNQ2 enhance; current increase over 3SD of negative controls (%), stronger effect = higher value, % at 25 µM; CHO KCNQ2-W236L, automated patch clamp current;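 active = current increase at least 3 SD of the untreated controls above them in both duplicate recordings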
An asterisk follows results filed as active.

For COC(=O)/C(=C\c1cc(OC)c(OC)c(OC)c1)c1nc2ccccc2[nH]1 the results were KCNQ2 inh inactive.
COc1cc(CNCCCN2CCOCC2)cc(Br)c1OCc1ccc(Cl)cc1 was read as KCNQ2 inh inactive, Kir21 confirm 33.0%* and HEK293 Tl flux inactive.
Screening C=CCn1c(SCc2cccc(C#N)c2)nnc1-c1ccccc1O returned KCNQ2 inh inactive, KCNQ2 enhance 0.25, Kir21 confirm 52.0%* and HEK293 Tl flux inactive.
Screening CCCCOc1ccc(NC(=S)Nc2cc(C)nc(SCCCC)n2)cc1 returned KCNQ2 inh inactive.
`CCC1(C)Cc2c(sc3nc(SC)[nH]c(=S)c23)CO1` (centres undefined) gave KCNQ2 inh inactive, KCNQ2 enhance 15.5*, Kir21 confirm inactive, HEK293 Tl flux 456.5%*, CHO-K1 ctr -15.9, KCNQ1 sel pot 32.0*, KCNQ2 pot confirm 81.9*, Kir2-1 sel 0.1* and KCNQ2 W236L MoA inactive.
`CC(C)NS(=O)(=O)c1ccc(Br)c(C(=O)OC(C)C(=O)NC2CCCCC2C)c1` (centres undefined) gave KCNQ2 inh inactive and KCNQ2 enhance 0.93.
Screening CC(NC(=O)NC12CC3CC(CC(C3)C1)C2)c1ccc2c(c1)OCO2 (centres undefined) returned KCNQ2 inh inactive, KCNQ2 enhance 15*, Kir21 confirm inactive, HEK293 Tl flux inactive, CHO-K1 ctr 28.3*, KCNQ1 sel pot -18.3, KCNQ2 pot confirm 55.9*, Kir2-1 sel -39.1 and KCNQ2 W236L MoA inactive.
O=C(CCCCl)NC(=S)Nc1cc(C(F)(F)F)ccc1N1CCOCC1 was read as KCNQ2 inh inactive and KCNQ2 enhance 0.03.
Cc1ccc(-c2nn(-c3ccccc3)cc2/C=N/O)cc1 was read as KCNQ2 inh inactive, KCNQ2 enhance 5.38*, Kir21 confirm inactive, HEK293 Tl flux inactive, CHO-K1 ctr -13.7, KCNQ1 sel pot -15.2, KCNQ2 pot confirm 15.1*, Kir2-1 sel -32.1 and KCNQ2 W236L MoA inactive.
N#Cc1cc(-c2ccc(Cl)cc2)cnc1Sc1ccccc1 was read as KCNQ2 inh inactive.
`CC(Sc1nc2sc3c(c2c(=O)n1-c1ccccc1)CCCC3)C(=O)O` (centres undefined) gave KCNQ2 inh inactive and KCNQ2 enhance 1.21.
Screening COCC(=O)O[C@]1(CCN(C)CCCc2nc3ccccc3[nH]2)CCc2cc(F)ccc2[C@@H]1C(C)C returned KCNQ2 inh inactive, Kir21 confirm 31.0%* and HEK293 Tl flux inactive.
For OCc1nc2c(ccc3ccccc32)[nH]1 the results were KCNQ2 inh inactive and KCNQ2 enhance 0.72.
`COC(=O)c1cc(CNC(=O)c2sccc2-c2ccccc2)ccc1OC` gave KCNQ2 inh inactive and KCNQ2 enhance 1.36.
CCC(NC(=O)c1ccc2nc(Cc3ccc(OC)cc3)oc2c1)c1ccncc1 (centres undefined) was read as KCNQ2 inh inactive and KCNQ2 enhance 0.44.
For O=C(CSc1nc2ccccc2c(=O)n1NC(=O)Cc1ccccc1)NCc1ccccc1 the results were KCNQ2 inh inactive and KCNQ2 enhance 0.8.
For O=C(N/N=C/c1ccc(OC(=O)c2cccs2)cc1)c1ccccn1 the results were KCNQ2 inh inactive and KCNQ2 enhance 0.3.
